This is a sample that favours compounds with a hit; in the whole collection about 7.2% have one here.
ALR inh: inhibitors of human sulfhydryl oxidase ALR. P55789. purified ALR, DTT oxidation, H2O2 HRP-luminol luminescence. inhibition, % (concentration not given with the values). 3.8% of 290,000 active. AID 485317;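 active = mean replicate inhibition above about 79%, with every replicate also reaching it, limit read from the data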
Efflux pump inh: blocks antifungal efflux pumps in multiplex yeast assay; S. cerevisiae Candida pump triplex, Nile Red efflux; inhibition, % at 10 µM; 0.44% of 330,000 active;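 active = plate passing quality check with inhibition over a set limit, or well fluorescence over plate mean plus 4 SD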;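 also: Nile Red retained in pooled yeast measured as flow cytometry median fluorescence; higher means more Nile Red kept so more efflux inhibition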
SUMO Mot1 rescue: SUMOylation pathway inhibition by Mot1-301 growth rescue | AID 2716 | growth rescue, % at 18.8 µM | S. cerevisiae Mot1-301 growth rescue, ATP luminescence, 38.5C; percent above DMSO median, 100 means doubled | 1% of 320,000 active;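 active = every valid replicate shows activation above 250% relative to neutral control wells; inactive = the rest, any valid replicate at or below 250%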
A1 inh: inhibitors of the anti-apoptotic protein A1, read as caspase activation | MEF A1-2A-BIM cells, Caspase-Glo 3/7 luminescence, 3 h; percent of clofoctol response, vehicle zero | caspase activation, % (concentration not given with the values) | 0.066% of 330,000 active | AID 2462;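 active = over half of replicate activation scores above 10%, or exactly half above 10 with the replicate mean above 10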
VLA-4 inh: inhibition in a human VLA-4 binding assay. P13612. VLA-4 expressing cells, ligand binding flow cytometry. inhibition, % (about 7 µM as worked out from the volumes in the protocol). 0.2% of 330,000 active. AID 2557; in the data active = inhibition above about 50%
AHR act: human AHR activation; P35869; 2.5% of 320,000 active; activation, % at 5 µM; AHR-responsive luciferase reporter cells, luminescence; in the data active = activation above about 47%
Large screens that a line does not name were inactive.

O=C(Nc1cccnc1)C1(c2ccc(Cl)cc2)CCCC1	none
CN1CCN(C(=O)CSc2nc(-c3cccs3)ccc2C#N)CC1	none
CC1=NN(C(C#N)c2ccccc2C)C(C)(C)C1 (stereo not given)	none
COc1ccc(/C=N/NC(=O)c2ccc(=O)[nH]n2)cc1OC	none
CC1Cc2nc(SCC(=O)OCc3ccccc3)n(C)c(=O)c2S1 (stereo not given)	ALR inh 99
CCSc1ccc([C@@H]2[C@@H]3C(=O)N(CC)C(=O)[C@@H]3[C@]3(C(=O)OC)CCCN23)cc1	none
Cn1c(-c2ccccc2)cnc1NCc1cc2c(cc1[N+](=O)[O-])OCO2	ALR inh 98
CN=C(C)/C(C(=O)OC)=C(/O)c1c(F)cccc1F	none
CCCCNC(=O)c1[nH]c(C)c(C(C)=O)c1C	AHR act 67
COCCn1nnnc1C(c1cc2cc(C)ccc2[nH]c1=O)N1CCc2ccccc21 (stereo not given)	AHR act 65 (no result: SUMO Mot1 rescue)
CCN(CC(=O)NCc1cccs1)C(=O)c1ccc(S(=O)(=O)Nc2ccccc2)cc1	none
O=C(CSc1nc2nn(-c3ccccc3)c(=O)c-2c2n1CCCCC2)NCCc1ccccc1	none
COc1cccc(C(=O)OCC(=O)N2CCc3ccccc3C2)c1	none (no result: ALR inh)
CC(=O)Nc1ccc(NC(=O)CSc2nc3nc(-c4cccs4)cc(C(F)(F)F)c3c(=O)[nH]2)cc1	ALR inh 99
COc1cc(OC)cc(-c2nnc(SCC(=O)N3CCOCC3)o2)c1	none
COC(=O)c1sc(-c2ccc(Cl)cc2)cc1NC(=O)/C=C/C(=O)O	ALR inh 84
COC(=O)c1c(NC(=O)/C=C/C(=O)O)sc(C)c1-c1ccc(C)c(C)c1	none (no result: ALR inh)
O=C(Cc1ccc(F)cc1)N/N=C/c1ccc(-c2ccc(Cl)c(C(=O)O)c2)o1	none
COCCn1c(SCC(=O)c2ccccc2)nc2ccccc2c1=O	ALR inh 97.5
CCCCc1ccc(-c2csc(/C(C#N)=C/c3ccc(C)o3)n2)cc1	none
COc1cccc(Oc2nccc(N(C)C)c2C#N)c1	none
CC(=O)Nc1ccc(SCC(=O)N(CCC#N)c2ccc(C)cc2)cc1	ALR inh 97
Cc1ccc(NC(=S)NC(=O)c2c(-c3ccccc3Cl)noc2C)cc1	none (no result: ALR inh)
CC(c1ccccc1)n1c(Cn2ncc3ccccc3c2=O)n[nH]c1=S (stereo not given)	none
COc1cccc(C(=O)Cn2c(=N)n(C)c3ccccc32)c1	AHR act 51.7
CCOc1ccc2ccccc2c1CNCCN1CCOCC1	none
CCOc1ccccc1C(=O)Nc1nnc(Cc2ccc(OC)c(OC)c2)s1	none
O=C(Nc1ccc(O)cc1)c1cc(S(=O)(=O)N2CCCC2)ccc1Cl	ALR inh 98.9
COc1ccc(-c2nc(CS(=O)CC(=O)NC3CCCc4ccccc43)c(C)o2)cc1OC (stereo not given)	ALR inh 99
CC(=O)Nc1c(O)nc(SCC(=O)Nc2nnc(CC(C)C)s2)[nH]c1=O	ALR inh 85.4
COc1ccc(/C=c2\s/c(=C\C(=O)C(C)(C)C)[nH]c2=O)cc1O	ALR inh 89.4
CC(C)n1c(N2CCN(C(=O)c3cccs3)CC2)nc2ccccc21	none
C/C(=N\NC(=O)CCC(=O)N/N=C(\C)c1ccc(C)o1)c1ccc(C)o1	AHR act 74
CCOC(=O)C1C(=O)C=C(c2ccc(C)cc2)CC1c1cccc([N+](=O)[O-])c1 (stereo not given)	none (no result: ALR inh)
COc1ccc(N=Cc2cc3c(cc2O)OC(N)=C(C#N)C3c2ccccc2)cc1 (stereo not given)	none
O=S1(=O)N=C(Nc2ccc(N3CCOCC3)cc2)c2ccccc21	none
Cc1nnc(N2C(=O)c3cccc4cccc(c34)C2=O)s1	AHR act 68.0
CC(CN1CCCCC1)C(=O)NNC(=O)C12CC3CC(CC(C3)C1)C2 (stereo not given)	none
CSc1nnc2c(n1)c(C)nn2-c1cccc(C)c1	ALR inh 95.0 (no result: SUMO Mot1 rescue)
COc1ccc(-c2oc3cc(OC)c(O)c(OC)c3c(=O)c2OC)cc1O	ALR inh 100
Cc1cccn2c(=O)c3cc(C(=O)N4CCCCC4C)sc3nc12 (stereo not given)	none (no result: ALR inh)
Cc1ccc(-c2nc(CSCC(=O)Nc3cc(C)on3)c(C)o2)cc1	none (no result: ALR inh)
COc1ccc(C)cc1NC(=O)C(=O)N/N=C(\C)CC(=O)Nc1cccnc1	none

Assay outcomes: PubChem, several laboratories
